Experimental data taken from ChEMBL document CHEMBL1157539, “Thousands of chemical starting points for antimalarial lead identification” (Nature, 2010).
Values joined by “and” are separate entries in the source; they are usually repeats but may differ in a detail not shown here. Equal entries are not always repeated.

Key:
Format in all cases: functional
Plasmodium falciparum [1] = experiment: GSK_TCMDC: Inhibition of Plasmodium falciparum 3D7 in whole red blood cells, using parasite LDH activity as an index of growth. Test compounds present at 2uM
Plasmodium falciparum [2] = experiment: GSK_TCMDC: Inhibition of Plasmodium falciparum Dd2 in whole red blood cells, using parasite LDH activity as an index of growth. Test compounds present at 2uM
HepG2 = experiment: GSK_TCMDC: Percent inhibition of human HepG2 cell line. Test compounds present at 10uM.

SMILES	Inhibition (Plasmodium falciparum [1])	Inhibition (Plasmodium falciparum [2])	Inhibition (HepG2)
COc1ccc2c(CNCCCCCCNCc3c(OC)ccc4cc(OC)ccc34)c(OC)ccc2c1.CS(=O)(=O)O	100%	79%	
Cc1[nH]c(C)c(-c2ccc(Oc3ccc(Cl)cc3)cc2)c(=O)c1Cl	91%	16%	
Cc1cc(O)c(-c2ccc(OCc3ccc(Cl)cc3)cc2)c(C)n1	93%	76%	
COc1ccc(OC)c(Cc2c(C)nc3nc(N)nc(N)c3c2C)c1.Cl	90%	0%	
CC(C)Cn1cc2c(ccc3nc(N)nc(N)c32)n1	97%	2%	
CCCCSc1ccc(CNCCCCCCNCc2ccc(SCCCC)c3ccccc23)c2ccccc12.CS(=O)(=O)O	94%	48%	
Cl.c1ccc(CN2CCN(CCCCNc3c4ccccc4nc4ccccc34)CC2)cc1	100%	100%	
CCc1ccc(Cc2cnc3nc(N)nc(N)c3c2C)cc1	97%	0%	
Cl.FC(F)(F)c1ccc2c(NCCCNc3ccnc4cc(C(F)(F)F)ccc34)ccnc2c1	100%	100%	
Nc1nc(N)c2c(ccc3c2ccn3Cc2ccc3c(c2)OCO3)n1	100%	95%	
CCc1nc(N)nc(N)c1-c1ccc2c(c1)CCCC2	95%	0%	
CC(C)Cn1ccc2c3c(N)nc(N)nc3ccc21	96%	96%	
COc1ccc2nc3cc(Cl)ccc3c(Nc3ccc(Oc4ccc(Nc5c6ccc(Cl)cc6nc6ccc(OC)cc56)cc4)cc3)c2c1.Cl	86%	93%	
Cc1[nH]c(C)c(-c2ccc(Oc3ccc(F)cc3)cc2)c(=O)c1Br	100%	98%	
Cl.Nc1ccncc1C(=O)NCCCCN1CCN(c2nsc3ccccc23)CC1	100%	9%	
CCN1C(=O)C(=NN=C(S)N2CCCC2)c2ccccc21	91%	9%	
Nc1ncc(-c2ccc(Br)cc2)c(N)n1	89%	0%	
CCC(C(C)C)n1ccc2c3c(N)nc(N)nc3ccc21 (stereo unspecified)	95%	95%	
CCN(c1ccc(O)c(CN2CCCCC2)c1)c1ccc([N+](=O)[O-])cn1.Cl	94%	64%	
COc1cc(Cc2cnc(N)nc2N)cc(OCCCCc2ccc([N+](=O)[O-])cc2)c1OC	88%	4%	
Cc1c(C(C)(C)C)ccc2nc(N)nc(N)c12	89%	0%	
Cc1nc2ccc(S(=O)(=O)Nc3ccc(C(=O)N[C@@H](CCC(=O)O)C(=O)O)cc3)cc2c(=O)[nH]1	94%	2%	
CCCCC#Cc1cnc2nc(N)[nH]c(=O)c2n1	89%	2%	
CCOC(=O)c1nc2ccc(SC3CCCCC3)cn2c1Br	86%	3%	
CCCCN(CCCC)CCCN(CCCN(CCCC)CCCC)c1cc(C)nc(Nc2ccc(Cl)cc2)n1.O=C(O)C(=O)O	100%	99%	
Nc1nc(N)c2c(Oc3ccc(Cl)c(Cl)c3)cccc2n1	95%	22%	
Br.CC(C)(C)OC(=O)N[C@@H](CS(=O)(=O)CCNC(=N)COCc1ccccc1)C(=O)OC(C)(C)C	88%	76%	

SMILES	Inhibition (Plasmodium falciparum [1])	Inhibition (Plasmodium falciparum [2])	Inhibition (HepG2)
Cc1nc(C)c(-c2ccc(Oc3cccc(OC(F)(F)F)c3)cc2)c(O)c1Cl	97%	97%	
CC(C)(C)c1ccc(Cc2cccc3nc(N)nc(N)c23)cc1	100%	51%	
CC(CNC(=N)c1cccc(C(=N)NCC(C)Oc2cccc(C3CCCCC3)c2)n1)Oc1cccc(C2CCCCC2)c1.Cl (stereo unspecified)	90%	31%	
COc1cc(Cc2cnc(N)nc2N)cc(OCCCC#N)c1OC	86%	0%	
CCCCc1nc2nc(N)nc(N)c2cc1CCC	97%	0%	
CN(C)S(=O)(=O)n1ccc2c3c(N)nc(N)nc3ccc21	94%	0%	
Cc1cc(O)c(-c2ccc(S(=O)(=O)c3ccc(Cl)cc3)cc2)c(C)n1	92%	80%	
Cc1nc2nc(N)nc(N)c2c(C)c1Cc1ccc(N)cc1.Cl	97%	0%	
CC(CO)(CO)NCc1cc2ccc3ccsc3c2c2ccccc12.CS(=O)(=O)O	96%	98%	
CCN(Cc1cccc2ccccc12)c1ccc2nc(N)nc(N)c2c1.Cl	100%	100%	
Cl.Nc1nc(N)c2c3c(ccc2n1)NCCC3	97%	0%	
Cl.N=C(N)c1ccc2[nH]c(-c3cc4cc(C(=N)N)ccc4o3)cc2c1	94%	87%	
CCCc1cc(Cc2cnc(N)nc2N)cc2c1OC(C)(C)C2.Cl	89%	3%	
N=C(NCC1CC1c1ccccc1)c1cccc(C(=N)NCC2CC2c2ccccc2)n1 (stereo unspecified)	95%	0%	
Cc1nc(C)c(-c2ccc(Oc3ccc(Cl)cc3)c(Cl)c2)c(O)c1Br	97%	96%	
CCc1cc(COc2ccc(CNCCC(C)C)cc2I)c(OCc2ccccc2)c(COc2ccc(CNCCC(C)C)cc2I)c1.Cl	89%	15%	
CCCc1cc(Cc2cnc(N)nc2N)c2cccnc2c1OC	98%	3%	
CCC1=C(CC2NCCc3cc(OC)c(OC)cc32)CC2c3cc(OC)c(OC)cc3CCN2C1 (stereo unspecified) [DIHYDROEMETINE]	100%	100%	
COc1ccc2ncc(F)c(C(O)CN3CCC(NCc4ccc5c(n4)NC(=O)CO5)CC3)c2c1.Cl (stereo unspecified)	99% and 100%	51% and 88%	
CCCCCCCN(Cc1ccc(OC(C)(C)C(=O)OCC)cc1)C(=O)Nc1ccc(Cl)cc1OCC	95%	89%	
CCCCNCCOc1ccc(-c2nc(-c3ccccc3)c(-c3ccccc3)[nH]2)cc1	100%	34%	
COc1cccc(Cn2ccc3c4c(N)nc(N)nc4ccc32)c1	99%	96%	
Cc1nc(C)c(-c2ccc(Oc3ccc(Cl)c(Cl)c3)cc2)c(O)c1Br	97%	96%	
COc1cc(Cc2cnc3nc(N)nc(N)c3c2C)cc(OC)c1OC	95%	98%	
Cc1nc(C)c(-c2ccc(Oc3ccc(OC(F)(F)F)cc3)cc2)c(OC(=O)c2ccccc2)c1Cl	97%	97%	
Cc1ccc(Cc2cccc3nc(N)nc(N)c23)cc1	92%	0%	
N=C(N)NC(=O)Nc1ccc(Cl)c(C(F)(F)F)c1	100%	13%	

SMILES	Inhibition (Plasmodium falciparum [1])	Inhibition (Plasmodium falciparum [2])	Inhibition (HepG2)
Nc1ncc(-c2ccc(S(=O)(=O)Nc3ccc(C(=O)N[C@@H](CCC(=O)O)C(=O)O)cc3)cc2)c(=O)[nH]1	99%	0%	
CC(C)(C)c1ccc(-c2nnc(N)nc2N)cc1	92%	0%	
CC(=O)Oc1c(Cl)c(C)nc(C)c1-c1ccc(Oc2ccc(Cl)cc2)cc1	98%	96%	
Cc1nc(C)c(-c2ccc(S(=O)(=O)c3ccc(Cl)cc3)cc2)c(O)c1Br	97%	97%	
CCCN(c1ccc(O)c(CN2CCCCC2)c1)c1ccc([N+](=O)[O-])cn1.O=C(O)C(=O)O	99%	96%	
CCOc1cc2ncnc(Nc3ccc(OCc4c(Cl)cccc4Cl)c(OC)c3)c2cc1OCC.Cl	89%	12%	
COc1ccc(Cc2c(Cl)nc3nc(N)nc(N)c3c2C)c(OC)c1OC	98%	0%	
COc1cccc2c(O)c(CNC3CCCCC3)ccc12.Cl	100%	98%	
Cc1nc(C)c(-c2ccc(-c3ccc(F)cc3)cc2)c(O)c1Cl	96%	96%	
COc1ccc(C2c3ccccc3-c3nc(N)nc(N)c3C2C)cc1 (stereo unspecified)	97%	0%	
COc1cc(Cc2cnc(N)nc2N)cc(OCCCCNS(=O)(=O)C(F)(F)F)c1OC	84%	0%	
CC1CNC(c2ccc(NC(=O)Nc3ccc(C4=NC(C)CN4)cc3)cc2)=N1.Cl (stereo unspecified)	85%	67%	
CCN(CC)CCNc1cc(C)nc(NC(=N)Nc2ccc(Cl)cc2)n1.Cl	100%	0%	
COc1ccc(Cc2cnc3nc(N)nc(N)c3c2C)cc1OC.O=S(=O)(O)CCO	93%	97%	
CC(C)Oc1ccc2ccccc2c1CNCCCCCCNCc1c(OC(C)C)ccc2ccccc12.CS(=O)(=O)O	99%	90%	
CCCCOc1c(CCNCCCCNCCc2cc(OC)c3ccccc3c2OCCCC)cc(OC)c2ccccc12.CS(=O)(=O)O	91%	47%	
Nc1nc(N)c2c(Oc3cccc(Cl)c3)cccc2n1	97%	7%	
Cn1c(N)cc(-c2cccc(I)c2)c2c(=O)nc(N)nc1-2	89%	75%	
CCCc1cc(OC)c(CC2c3cc(O)c(Cl)cc3C(c3ccccc3)CN2C)cc1OC.Cl (stereo unspecified)	100%	100%	
CC(C)n1c(C(C)(C)C)cc2c3c(N)nc(N)nc3ccc21	100%	99%	
Nc1nc(N)c2c(ccc3c2cnn3Cc2cccnc2)n1	95%	96%	
COc1ccc(-c2cnc(N)nc2N)cc1Cl	84%	1%	
Cl.O[C@@H](c1cc(C(F)(F)F)nc2c(C(F)(F)F)cccc12)[C@H]1CCCCN1	96% and 99%	99%	
Cl.c1ccc2c(NCCOCCNc3c4ccccc4nc4ccccc34)c3ccccc3nc2c1	94%	0%	
COc1ccc2c(O)c(Br)c(C)nc2c1	89%	74%	
O=C(Cc1c[nH]cn1)Nc1cccc(-c2ccc(-c3nc4cc(F)ccc4[nH]3)s2)c1	100%	94%	4%
